According to publication PMC4336329 (PLoS ONE, 2015):
Screen size: about 310,000 compounds; about 14,000 (4.5%) showed an effect of 50% or more. Effects have a minus sign here. The sample as a whole holds a higher share of strong results than the screen did.

biological target: human ether-à-go-go-related gene (hERG) potassium channel (human, UniProt Q12809); experiment: primary screen, population patch clamp on CHO cells stably expressing hERG; higher = less effect of the substance
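Note: peak tail current of the secondary pulse compared with the same well before compound.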

Chain of human ether-à-go-go-related gene (hERG) potassium channel (Q12809 whole entry, looked up): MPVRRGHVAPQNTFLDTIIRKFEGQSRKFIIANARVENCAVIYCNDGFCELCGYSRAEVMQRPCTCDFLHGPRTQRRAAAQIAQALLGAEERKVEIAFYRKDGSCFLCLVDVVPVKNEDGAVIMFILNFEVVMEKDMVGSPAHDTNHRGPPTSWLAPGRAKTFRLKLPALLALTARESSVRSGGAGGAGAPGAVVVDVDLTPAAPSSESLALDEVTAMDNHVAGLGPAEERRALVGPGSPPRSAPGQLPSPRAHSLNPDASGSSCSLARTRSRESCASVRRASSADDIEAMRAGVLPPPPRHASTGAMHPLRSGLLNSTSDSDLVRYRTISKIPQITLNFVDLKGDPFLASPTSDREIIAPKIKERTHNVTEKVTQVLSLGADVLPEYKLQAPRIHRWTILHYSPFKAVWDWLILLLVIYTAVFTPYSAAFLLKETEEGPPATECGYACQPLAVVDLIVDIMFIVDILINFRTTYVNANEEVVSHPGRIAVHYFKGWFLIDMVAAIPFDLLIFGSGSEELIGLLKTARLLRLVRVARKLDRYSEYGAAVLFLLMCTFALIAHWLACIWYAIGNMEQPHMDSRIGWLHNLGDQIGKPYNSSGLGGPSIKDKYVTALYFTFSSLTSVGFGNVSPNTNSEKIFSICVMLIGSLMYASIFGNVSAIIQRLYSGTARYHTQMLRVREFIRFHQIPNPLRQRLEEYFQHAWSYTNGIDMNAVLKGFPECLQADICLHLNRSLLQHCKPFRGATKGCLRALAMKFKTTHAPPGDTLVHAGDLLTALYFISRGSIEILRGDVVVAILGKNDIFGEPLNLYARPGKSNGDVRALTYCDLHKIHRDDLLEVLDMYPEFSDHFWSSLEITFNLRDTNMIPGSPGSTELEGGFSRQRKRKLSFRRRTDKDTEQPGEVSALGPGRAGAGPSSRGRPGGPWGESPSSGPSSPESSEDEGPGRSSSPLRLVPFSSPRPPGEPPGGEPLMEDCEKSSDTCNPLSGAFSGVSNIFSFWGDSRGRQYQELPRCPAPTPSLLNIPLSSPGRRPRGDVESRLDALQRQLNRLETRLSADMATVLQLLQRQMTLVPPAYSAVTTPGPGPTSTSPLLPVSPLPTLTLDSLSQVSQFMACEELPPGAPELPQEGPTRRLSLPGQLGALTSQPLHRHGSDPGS

Question: For CN(C)S(=O)(=O)c1cccc(-c2cn3cc(Cl)ccc3n2)c1, which “hERG current change (%, negative = inhibition) at 10uM” value is on record?
Answer: 7.03%

Question: Which “hERG current change (%, negative = inhibition) at 10uM” value does the source give for CN1CCN(CCC(=O)Nc2cccc(Br)c2)CC1 here?
Answer: -19%

Question: COc1ccccc1N1CCN(C(CNS(=O)(=O)c2ccc(C)cc2)c2cccnc2)CC1 (centres unmarked) was tested. Which “hERG current change (%, negative = inhibition) at 10uM” value did it give?
Answer: -38.9%

Question: Which “hERG current change (%, negative = inhibition) at 10uM” value does the source give for Cc1ccc(C(=O)N2CCN(c3nc4ccccc4n3C)CC2)cc1 here?
Answer: -70.3%

Question: How did the “hERG current change (%, negative = inhibition) at 10uM” value turn out when CCn1cc(CNC(=O)c2cc(-c3cc(OC)ccc3OC)nc3ccccc23)c(C)n1 was run?
Answer: -53.9%

Question: For COc1ccc(NS(=O)(=O)c2cccc(C(=O)NNC(=O)c3ccccc3OC)c2)cc1, which “hERG current change (%, negative = inhibition) at 10uM” value is on record?
Answer: -16.4%

Question: How did the “hERG current change (%, negative = inhibition) at 10uM” value turn out when COc1cccc2c1C(CO)N1C(C#N)C3CC(C(=O)O)C(C1C2)N3C (centres unmarked) was run?
Answer: 12.3%

Question: With COc1ccc(C(=O)N/C(=C\c2ccc3c(c2)OCO3)C(=O)N2CCOCC2)cc1 as the molecule, how does the “hERG current change (%, negative = inhibition) at 10uM” value read?
Answer: 19.6%

Question: CN1CCN(S(=O)(=O)c2ccc(Nc3ccc(F)cc3)c([N+](=O)[O-])c2)CC1 was tested. Which “hERG current change (%, negative = inhibition) at 10uM” value did it give?
Answer: -51.3%

Question: How did the “hERG current change (%, negative = inhibition) at 10uM” value turn out when COc1ccc(N2CC(C(=O)N/N=C/c3cc([N+](=O)[O-])ccc3O)CC2=O)cc1 (centres unmarked) was run?
Answer: -8.45%

Question: With COC(=O)c1ccc(OC(=O)C2CSC3(C)CCC(=O)N23)cc1 (centres unmarked) as the molecule, how does the “hERG current change (%, negative = inhibition) at 10uM” value read?
Answer: -1.4%

Question: How did the “hERG current change (%, negative = inhibition) at 10uM” value turn out when N#Cc1ccsc1NC(=O)c1ccccn1 was run?
Answer: -4.67%

Question: How did the “hERG current change (%, negative = inhibition) at 10uM” value turn out when Cc1ccc(/C=C(\C#N)C(=O)NCc2ccco2)o1 was run?
Answer: 3.84%

Question: How did the “hERG current change (%, negative = inhibition) at 10uM” value turn out when CCOc1ccc(N(CC(=O)Nc2ccc(OC)cc2)S(=O)(=O)c2c(C)[nH]c(=O)[nH]c2=O)cc1 was run?
Answer: 1.99%

Question: Which “hERG current change (%, negative = inhibition) at 10uM” value does the source give for COCCNC(=O)C1CCN(C(=O)C2CC(=O)N(c3ccc(C)cc3)C2)CC1 (centres unmarked) here?
Answer: 7.39%

Question: How did the “hERG current change (%, negative = inhibition) at 10uM” value turn out when Clc1c(CSc2nc3ccccc3o2)nc2sccn12 was run?
Answer: 5.65%

Question: With COc1ccc(NC(=S)N2CCN(c3ccc([N+](=O)[O-])cc3)CC2)cc1OC as the molecule, how does the “hERG current change (%, negative = inhibition) at 10uM” value read?
Answer: -77.3%

Question: Which “hERG current change (%, negative = inhibition) at 10uM” value does the source give for Cn1ccnc1C1CCCCN1Cc1nc(-c2ccc(Cl)cc2)no1 (centres unmarked) here?
Answer: -23.1%

Question: Which “hERG current change (%, negative = inhibition) at 10uM” value does the source give for O=C(c1ccco1)N1CCN(C(=O)c2cnn(-c3ccc(Cl)cc3)c2C2CCNCC2)CC1 here?
Answer: 15%

Question: For CN1CCc2c(sc(NC(=O)c3ccc(C(=O)c4ccccc4)cc3)c2C(N)=O)C1.Cl, which “hERG current change (%, negative = inhibition) at 10uM” value is on record?
Answer: 11.5%

Question: Which “hERG current change (%, negative = inhibition) at 10uM” value does the source give for O=C(c1cc(COc2ccc(F)cc2Cl)on1)N1CCN(C2CCCCC2)C(=O)C1 here?
Answer: -67.9%

Question: How did the “hERG current change (%, negative = inhibition) at 10uM” value turn out when N#Cc1cccc(NC(=O)CCn2ccnc2)c1 was run?
Answer: 2.87%

Question: Which “hERG current change (%, negative = inhibition) at 10uM” value does the source give for CCCCN(CCCC)CCCNC(=O)C12CN(Cc3ccccc3)CC1C(c1cccc([N+](=O)[O-])c1)=NO2 (centres unmarked) here?
Answer: -80.6%

Question: Which “hERG current change (%, negative = inhibition) at 10uM” value does the source give for S=C(NCCc1ccccc1)N1CCN(C2CCCCC2)CC1 here?
Answer: -63.4%

Question: Cc1noc(/C=C/N(C)C)c1S(=O)(=O)N1CCCC(C(=O)NC2CCCCC2C)C1 (centres unmarked) was tested. Which “hERG current change (%, negative = inhibition) at 10uM” value did it give?
Answer: -25.5%

Question: Which “hERG current change (%, negative = inhibition) at 10uM” value does the source give for COc1ccc2cnn(-c3ccc(OC(F)(F)F)cc3)c(=O)c2c1OC here?
Answer: -6%

Question: COc1ccccc1/C=C/C(=O)NC(=S)N(C)C1CCCCC1 was tested. Which “hERG current change (%, negative = inhibition) at 10uM” value did it give?
Answer: 1.35%

Question: CC1CN(C(=O)CSc2nc(N)cc(N)n2)CC(C)O1 (centres unmarked) was tested. Which “hERG current change (%, negative = inhibition) at 10uM” value did it give?
Answer: -10.3%

Question: Which “hERG current change (%, negative = inhibition) at 10uM” value does the source give for CCN(CC)S(=O)(=O)c1cccc(-c2n[nH]c(=S)n2CC(C)C)c1 here?
Answer: 6.22%

Question: CCN1CCN(CC(O)COCCOc2ccc(Br)cc2)CC1.Cl (centres unmarked) was tested. Which “hERG current change (%, negative = inhibition) at 10uM” value did it give?
Answer: -12.3%

Question: Which “hERG current change (%, negative = inhibition) at 10uM” value does the source give for CS(=O)(=O)NCCSCc1c(F)cccc1Cl here?
Answer: 1.87%

Question: How did the “hERG current change (%, negative = inhibition) at 10uM” value turn out when CCCCCCCn1c(=O)c(C(=O)OC)c(N)c2ccccc21 was run?
Answer: -9%

Question: Which “hERG current change (%, negative = inhibition) at 10uM” value does the source give for Cc1ccc(C(C(=O)NC2CCCC2)N(C(=O)CNC(=O)c2cccs2)c2cccnc2)o1 (centres unmarked) here?
Answer: -11.1%

Question: With Cc1c(Cl)cccc1NC(=S)NC(=O)c1cncc(Br)c1 as the molecule, how does the “hERG current change (%, negative = inhibition) at 10uM” value read?
Answer: 17.6%

Question: With COc1cccc(N2CCN(C(=O)CCC(=O)N3CCOc4ccc(C)cc43)CC2)c1 as the molecule, how does the “hERG current change (%, negative = inhibition) at 10uM” value read?
Answer: -30.3%

Question: With O=C(/C=C(/c1ccc(Cl)cc1)n1cncn1)c1ccccc1 as the molecule, how does the “hERG current change (%, negative = inhibition) at 10uM” value read?
Answer: -27.5%

Question: For COc1ccc(CNCCNC(=O)c2nonc2N)cc1OC.Cl, which “hERG current change (%, negative = inhibition) at 10uM” value is on record?
Answer: -24.8%

Question: Cc1ccc(C(=O)OCC(=O)N2CCCC2)cc1 was tested. Which “hERG current change (%, negative = inhibition) at 10uM” value did it give?
Answer: -2.99%

Question: Cc1cccc(NC(=O)N2CCCCCC2)c1 was tested. Which “hERG current change (%, negative = inhibition) at 10uM” value did it give?
Answer: -8.87%

Question: Cc1ccc(NC(=O)C2CCN(S(=O)(=O)c3ccc4c(c3)NC(=O)C(C)S4)CC2)c(C)c1 (centres unmarked) was tested. Which “hERG current change (%, negative = inhibition) at 10uM” value did it give?
Answer: -3.06%

Question: How did the “hERG current change (%, negative = inhibition) at 10uM” value turn out when Cc1ccc(S(=O)(=O)N2CCN(C(=O)COC(=O)c3ccc(Br)o3)CC2)c(C)c1 was run?
Answer: -10.3%

Question: COC(=O)c1ccc(NC(=O)C23CC4CC(C2)CC(n2cnc(Cl)n2)(C4)C3)cc1 was tested. Which “hERG current change (%, negative = inhibition) at 10uM” value did it give?
Answer: -27.3%

Question: Which “hERG current change (%, negative = inhibition) at 10uM” value does the source give for O=C(O)c1ccc(/C=N/NC(=O)c2ccc3c(c2)OCCO3)cc1 here?
Answer: 16.1%

Question: For COc1cc(/C=N/NC(=O)COc2ccc(-n3cnnn3)cc2)ccc1OCC(N)=O, which “hERG current change (%, negative = inhibition) at 10uM” value is on record?
Answer: 17.3%

Question: How did the “hERG current change (%, negative = inhibition) at 10uM” value turn out when CCN(CC)C(=O)COc1cc(C)c(Cl)c(C)c1 was run?
Answer: -5.91%

Question: How did the “hERG current change (%, negative = inhibition) at 10uM” value turn out when Cl.O=C(c1ccccc1)C(CCC(CN1CCOCC1)C(=O)c1ccccc1)CN1CCOCC1 (centres unmarked) was run?
Answer: -7.92%

Question: How did the “hERG current change (%, negative = inhibition) at 10uM” value turn out when CC(=O)c1ccc(N2CCN(C(=O)c3cc(-c4ccc5c(c4)OCO5)nc4ccccc34)CC2)cc1 was run?
Answer: 2.88%

Question: With CCOc1ccc2[nH]c(=O)c(CN(Cc3ccccc3)C(=O)N3CCCC3)cc2c1 as the molecule, how does the “hERG current change (%, negative = inhibition) at 10uM” value read?
Answer: 9.28%

Question: For COc1cc(CN2CCC(n3nccc3NC(=O)CCCc3ccccc3)CC2)ccc1F, which “hERG current change (%, negative = inhibition) at 10uM” value is on record?
Answer: -66.5%

Question: COCC(C)OC(=O)c1c(N)n(CC(C)C)c2nc3ccccc3nc12 (centres unmarked) was tested. Which “hERG current change (%, negative = inhibition) at 10uM” value did it give?
Answer: -67.8%

Question: COc1ccc(N2C(=O)CC(N3CCN(c4ccccc4OC)CC3)C2=O)cc1 (centres unmarked) was tested. Which “hERG current change (%, negative = inhibition) at 10uM” value did it give?
Answer: 6.7%

Question: With CC1CC(C)CN(C/C=C/c2ccccc2[N+](=O)[O-])C1 (centres unmarked) as the molecule, how does the “hERG current change (%, negative = inhibition) at 10uM” value read?
Answer: -55.9%

Question: How did the “hERG current change (%, negative = inhibition) at 10uM” value turn out when NC(=O)CSC1=Nc2ccccc2C2=NC(CCC(=O)NCc3ccc(F)cc3)C(=O)N12 (centres unmarked) was run?
Answer: 15.1%

Question: Cc1sc(NC(=O)c2ccco2)c(CN2CCCCC2)c1C was tested. Which “hERG current change (%, negative = inhibition) at 10uM” value did it give?
Answer: -49.9%

Question: O=C(N=C1SC2CS(=O)(=O)CC2N1c1ccc(F)cc1F)C1CC1 (centres unmarked) was tested. Which “hERG current change (%, negative = inhibition) at 10uM” value did it give?
Answer: 2.47%

Question: Which “hERG current change (%, negative = inhibition) at 10uM” value does the source give for CCCCN1C(=O)C(O)=C(C(C)=O)C1c1ccccc1 (centres unmarked) here?
Answer: 11%

Question: CN1C(=O)C(=Cc2ccc(N3CCCCCC3)cc2)C(=O)N(C)C1=O was tested. Which “hERG current change (%, negative = inhibition) at 10uM” value did it give?
Answer: 13.1%

Question: With COC(=O)c1ccccc1C(=O)N1CCCC(C(=O)c2ccc(OC)c(OC)c2)C1 (centres unmarked) as the molecule, how does the “hERG current change (%, negative = inhibition) at 10uM” value read?
Answer: 4.47%

Question: How did the “hERG current change (%, negative = inhibition) at 10uM” value turn out when Cc1ccc(OCC(=O)Nc2ccc(CN3CCOCC3)cc2)cc1 was run?
Answer: -9.4%

Question: Which “hERG current change (%, negative = inhibition) at 10uM” value does the source give for O=C(Cn1cc[n+](CC(=O)c2ccc(Cl)cc2Cl)c1)c1ccc(Cl)cc1Cl.[Br-] here?
Answer: -61.5%

Question: For O=C1/C(=N\S(=O)(=O)c2cccs2)C([n+]2ccc(CCCc3ccccc3)cc2)=C([O-])c2ccccc21, which “hERG current change (%, negative = inhibition) at 10uM” value is on record?
Answer: -70.5%

Question: How did the “hERG current change (%, negative = inhibition) at 10uM” value turn out when CCc1ccc(CN(C)C(C)C(=O)NCc2ccccc2)cc1 (centres unmarked) was run?
Answer: -23.5%

Question: With COc1ccc(CCNS(=O)(=O)c2ccc3c(c2)CCN3C(=O)C2CC2)cc1OC as the molecule, how does the “hERG current change (%, negative = inhibition) at 10uM” value read?
Answer: 0.919%

Question: For Cn1nc(C(=O)N2CCCC2)c2ccccc2c1=O, which “hERG current change (%, negative = inhibition) at 10uM” value is on record?
Answer: 23%

Question: Which “hERG current change (%, negative = inhibition) at 10uM” value does the source give for Cc1cc(C)cc(C(=O)N(CCc2ccccc2)C2CC3CCC(C2)N3C)c1.Cl (centres unmarked) here?
Answer: -56.5%
